Only some compounds are listed: those with a hit (about 2.3% of all), similar ones and a draw of the others.
TRPV1 PAM: enhances activation of the human vanilloid receptor TRPV1. Q8NER1. TRPV1-expressing cells, Fluo-8 calcium influx, capsaicin EC20 potentiation. potentiation, % at 8.33 µM. 320,000 compounds, 0.02% hits. AID 540277; in the data active = potentiation above about 80%; inconclusive = between about 30% and that limit
Target sequence (Q8NER1 whole entry, looked up): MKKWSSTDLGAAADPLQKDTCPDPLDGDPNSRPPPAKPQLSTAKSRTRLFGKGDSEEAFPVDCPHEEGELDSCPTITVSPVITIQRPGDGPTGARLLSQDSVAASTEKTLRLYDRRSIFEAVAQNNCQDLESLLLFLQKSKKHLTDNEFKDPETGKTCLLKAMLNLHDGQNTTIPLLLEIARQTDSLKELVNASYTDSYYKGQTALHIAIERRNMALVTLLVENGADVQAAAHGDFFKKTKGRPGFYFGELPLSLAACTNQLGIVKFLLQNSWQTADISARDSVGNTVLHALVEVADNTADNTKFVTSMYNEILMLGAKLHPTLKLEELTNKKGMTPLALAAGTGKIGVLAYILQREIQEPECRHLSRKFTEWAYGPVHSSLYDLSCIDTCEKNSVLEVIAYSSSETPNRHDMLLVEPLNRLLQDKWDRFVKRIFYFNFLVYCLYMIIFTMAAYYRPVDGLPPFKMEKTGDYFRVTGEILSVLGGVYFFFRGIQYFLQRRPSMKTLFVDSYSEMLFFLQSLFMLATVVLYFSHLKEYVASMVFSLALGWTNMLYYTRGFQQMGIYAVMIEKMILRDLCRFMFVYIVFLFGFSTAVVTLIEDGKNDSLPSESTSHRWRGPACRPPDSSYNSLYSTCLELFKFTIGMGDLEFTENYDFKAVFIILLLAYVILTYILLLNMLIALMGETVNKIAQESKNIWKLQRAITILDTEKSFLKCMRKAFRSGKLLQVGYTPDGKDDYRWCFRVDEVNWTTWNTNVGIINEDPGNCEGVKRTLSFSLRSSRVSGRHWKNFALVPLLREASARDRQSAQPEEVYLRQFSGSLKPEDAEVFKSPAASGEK
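Cells expressing TRPV1 were dye-loaded with Fluo-8 and read kinetically: 10 s baseline, 3 min after compound (agonist portion), then 2 min after EC20 capsaicin (allosteric enhancer portion). Calcium-bound dye fluorescence at 480/520 nm.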
Giardia kill: kills Giardia lamblia. Giardia lamblia trophozoite viability. activity change, % at 7.66 µM, hits read low. 340,000 compounds, 0.15% hits; in the data active = activity change below about -80%; inconclusive = between about -30% and that limit;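 also: parasites exposed to compound for two days anaerobically before the ATP read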
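Each well holds 100 Giardia trophozoites and compound. After two days (48 hrs) at 37 deg C in anaerobic conditions, ATP is quantified by luminescence.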
TRPV1 agonist: agonists of human vanilloid receptor 1 (TRPV1); 320,000 compounds, 0.19% hits; activation, % at 8.33 µM; TRPV1-expressing cells, Fluo-8 calcium influx, agonist mode; in the data active = activation above about 80%; inconclusive = between about 30% and that limit
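Cells expressing TRPV1 were dye-loaded with Fluo-8 and read kinetically: 10 s baseline, 3 min after compound (agonist portion), then 2 min after EC20 capsaicin (allosteric enhancer portion). Calcium-bound dye fluorescence at 480/520 nm.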
FUS yeast rescue: rescues growth of FUS-expressing yeast; S. cerevisiae FUS-expressing, growth rescue, OD600, 24 h; Potency, µM (highest dose often 76.6 µM), actives largely listed as activators; 390,000 compounds, 0.24% hits; AID 1347120; also: nearly all actives have a fitted effect of over 55% in size
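Toxicity suppression screen in FUS-yeast. Cells induced with 2% galactose, starting OD 0.005, treated 24hr at 30C with compounds at multiple final concentrations; growth by OD600.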
ELG1 DNA repair: ELG1-dependent DNA repair inhibition; HEK293T ELG1-luciferase reporter, luminescence, 16 h; DNA damage induced by 5-fluorouridine; Potency, µM (doses to about 46.1 µM), most hits filed as inhibitors; 330,000 compounds, 2.3% hits; also: nearly all actives have a fitted effect of over 55% in size
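Step one: seed 2,000 cells per well. Step two: pin-transfer compound or DMSO alongside 5-fluorouridine. Step three: incubate 16 hr, 37 °C, 5% CO2. Step four: add ONE-Glo, wait 30 min, read luminescence.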
Hits are given with their value; i = inactive; ? = inconclusive; nt = no result given. Unless noted, calls follow the shape of the dose curve; as a rule, active = well fitted curve in the direction sought with a large enough effect; inconclusive = small, poorly fitted or top-dose-only effect, or another doubt; inactive = no such curve, though single readings can be large; an effect the other way counts as inactive or inconclusive.

SMILES	TRPV1 PAM	Giardia kill	TRPV1 agonist	FUS yeast rescue	ELG1 DNA repair
COc1ccc(C(=O)CN2CCCCC2)cc1	i	i	i	i	?
COc1ccc2[nH]c3c(c2c1)CCN1C(=O)C(CC(=O)NCc2cccc(C(F)(F)F)c2)C[C@H](C(=O)N2CCCCC2)[C@@]31C (some centres not stated)	nt	i	nt	?	?
COC(=O)C1=C(c2ccc(Cl)c(C(F)(F)F)c2)C[C@@H]2CC[C@H]1N2C(=O)NCCOc1ccccc1	i	i	i	22.4µM	?
Cc1sc2ncnc(SCC(=O)Nc3ccc(S(=O)(=O)N4CCOCC4)cc3)c2c1C	nt	i	nt	?	?
CC1CCC/C=C/C2CC(O)CC2C(O)/C=C/C(=O)O1 (configuration not stated)	i	i	i	i	0.651µM
O=c1[nH]c2ccccc2n1C1CCN(C(c2ccccc2OC(F)(F)F)c2nnnn2Cc2ccccc2)CC1 (configuration not stated)	nt	nt	nt	20µM	nt
COc1ccc(NC(=O)CCCn2c(=O)oc3ccccc32)cc1Cl	i	i	i	i	?
C[C@H](CO)N1C[C@H](C)[C@@H](CN(C)C(=O)NC2CCCCC2)Oc2c(NC(=O)Nc3ccc4c(c3)OCO4)cccc2C1=O	nt	i	nt	i	14.6µM
CN1c2ccc([N+](=O)[O-])cc2CC2(C(=O)NC(=O)N(c3ccc(Br)cc3)C2=O)C1c1ccccc1 (configuration not stated)	i	i	i	17.8µM	i
C[C@@H]1CN([C@H](C)CO)C(=O)c2cc(NC(=O)Nc3ccc(C(F)(F)F)cc3)ccc2O[C@H]1CN(C)S(=O)(=O)c1cccs1	nt	i	nt	10µM	?
CN(c1ccc(OCC(=O)N2CCN(C/C=C/c3ccccc3)CC2)cc1)S(=O)(=O)c1cccs1	i	i	i	?	13µM
Cc1ccc(C)c(N2CCN(C(=O)CCNS(=O)(=O)c3ccc4c(c3)oc(=O)n4C)CC2)c1	i	i	?	i	?
CC(C)OP(=O)(Oc1ccc(C(O)C(Cl)(Cl)Cl)cc1)OC(C)C (configuration not stated)	i	i	i	i	18.3µM
C[C@H](CO)N1C[C@H](C)[C@@H](CN(C)Cc2ccc(-c3ccccc3)cc2)Oc2c(NC(=O)c3ccncc3)cccc2C1=O	nt	i	nt	i	?
CC(C)OP(=O)(c1ccc(N(C)C)cc1)C(O)c1ccc(Br)cc1 (configuration not stated)	i	i	i	i	?
Cc1cc(=O)oc2cc(OCC(=O)N3CCN(Cc4ccc5c(c4)OCO5)CC3)ccc12	i	i	i	i	6.51µM
COC(=O)C1=C(c2ccc(Cl)c(C(F)(F)F)c2)C[C@@H]2CC[C@H]1N2C(=O)NCCO	i	i	i	i	i
Cc1cc(C(=O)OCC(=O)NC(=O)c2cccn2C)c2ccccc2n1	?	i	i	i	?
O=C1NC(=O)C(CCc2ccncc2)(Cc2cccc(Cl)c2Cl)C(=O)N1c1ccc(Br)cc1 (configuration not stated)	i	i	i	?	16.4µM
COc1ccc(C2CC(c3c(O)n(CCc4ccccc4)c(=O)[nH]c3=O)=NN2)cc1OC (configuration not stated)	i	i	i	22.4µM	?
Cn1nc(-c2ccccc2)nc2c(=O)n(C)c(=O)nc1-2	nt	-89.4	nt	nt	nt
Cc1cc(C)nc(N/N=C/C2=C(O)CC(c3ccccc3)CC2=O)n1 (configuration not stated)	i	nt	i	nt	?
CC(C)NS(=O)(=O)c1ccc(OCC(=O)N2CCN(Cc3ccc4c(c3)OCO4)CC2)c(Cl)c1	i	i	i	i	11.6µM
O=C(NN1C(=O)C2C3C=CC(C4CC34)C2C1=O)c1ccc(Br)cc1 (configuration not stated)	i	i	i	i	?
COCCCn1c(-c2ccc(OC)cc2)cc(C(=O)NC2CCCCCCC2)c1C	i	i	i	?	23.1µM
SMILES	TRPV1 PAM	Giardia kill	TRPV1 agonist	FUS yeast rescue	ELG1 DNA repair
COc1ccccc1OCCNC(=O)c1cc(=O)[nH]c2ccccc12	i	i	i	i	?
CCC(=Nc1ccc(Cc2ccncc2)cc1)c1c(O)n(C)c(=O)n(C)c1=O	i	i	i	i	7.31µM
COc1ccc(-[n+]2c(-c3ccccc3)cc(-c3ccc(C)cc3)cc2-c2ccccc2)cc1	i	i	i	i	3.66µM
Cc1cnn(-c2cc(Oc3ccccc3)ncn2)c1	i	i	i	i	?
O=C(Oc1ccc2ccc(OC(=O)N3CCCCCC3)cc2c1)N1CCCCCC1	i	i	i	nt	?
CCC(=NCc1ccc(F)cc1)c1c(O)n(C)c(=O)n(C)c1=O	i	i	i	i	7.94µM
CCOc1ccc(-c2cc(C)[n+](CCN3CCOCC3)c(-c3ccc(OCC)cc3)c2)cc1	i	i	i	i	16.4µM
Cc1nc2c(=O)n(C)c(=O)nc-2n(C)n1	?	-107.3	i	nt	1.84µM
C[C@]12CC[C@H](N)CC1=CCC1C2CC[C@@]2(C)C1CC[C@@H]2O (some centres not stated)	nt	i	nt	i	16.4µM
CC1(C)Cc2c(sc3nc4n(-c5ccccc5)c(=O)c(CCC(=O)O)nn4c(=O)c23)CO1	i	i	i	i	?
CCn1nc(-c2ccccc2)nc2c(=O)n(C)c(=O)nc1-2	i	-88.6	i	i	?
Clc1cccc(Cl)c1Cn1nnc(N2CCCC2)n1	?	i	i	i	?
CCCCN1C(=O)NC(=O)C2(Cc3c(nc4c(C)cccn4c3=O)N3CCc4ccccc4C32)C1=O (configuration not stated)	i	i	?	?	20.6µM
CCc1ccc(N2C(=O)NC(=O)C(CCc3ccncc3)(CCc3ccncc3)C2=O)cc1	i	i	i	i	?
CC1CCC(NC(=O)c2cc3c(=O)n(C)c4ccccc4c3n2C)CC1 (configuration not stated)	i	i	i	i	?
COC1C(O)C(C)OC(OC2CCC3(C)C(CCC4C3C(O)CC3(C)C(C5=CC(=O)OC5)CCC43O)C2)C1O (configuration not stated)	nt	i	nt	nt	nt
CSc1ccccc1NC(=O)CN(C)CC(=O)c1[nH]c(C)c(C(C)=O)c1C	nt	i	nt	i	16.4µM
C[C@H](CO)N1C[C@H](C)[C@@H](CN(C)S(=O)(=O)c2cccs2)Oc2ccc(NC(=O)Nc3ccc(C(F)(F)F)cc3)cc2C1=O	nt	i	nt	i	?
Cc1cccn2c(=O)c3c(nc12)N1CCc2ccccc2C1C1(C3)C(=O)NC(=O)N(C)C1=O (configuration not stated)	i	i	i	i	13µM
CCCCN1C(=O)NC(=O)C2(Cc3c(nc4ccccn4c3=O)N3CCc4ccccc4C32)C1=O (configuration not stated)	i	i	?	i	?
CCN(CC)c1ccc(N=Cc2c(O)n(CCc3ccc(OC)c(OC)c3)c(=O)[nH]c2=O)cc1	i	i	i	i	2.59µM

Screens from PubChem.
